Inconclusive results are not listed. Where a call stands in place of a potency, no number is given. The source made the active and inactive calls. Calls come from the whole dose curve; as a rule, active = well fitted curve in the direction sought with a large enough effect; inconclusive = small, poorly fitted or top-dose-only effect, or another doubt; inactive = no such curve, though single readings can be large; an effect the other way counts as inactive or inconclusive.
Tested on: not listed separately
Assay: qHTS of Trypanosoma Brucei Inhibitors: LOPAC Validation (AID 624147)
Conditions: purified enzyme assay, luminescence, 45 min; series mostly up to 57.5 µM
Outline: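 Activity of T. brucei pyruvate kinase was followed by Kinase-Glo Plus luminescence after the enzyme reacted 45 min at room temperature with 130 uM ADP (final) and substrate. Test compounds were added before ADP at multiple concentrations.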

Compound | outcome
C1CCc2nnnn2CC1 | inactive
COc1cc(NS(C)(=O)=O)ccc1Nc1c2ccccc2nc2ccccc12 | inactive
O=C1CCC(c2ccc(-n3ccnc3)cc2)=NN1 | inactive
CNCCC=C1c2ccccc2CCc2ccccc21 | inactive
CC1(C)CCC(NC(=O)[C@@H](N)CCC(=O)O)CC1 | inactive
N[C@H](CO)C(=O)O | inactive
Nc1cc(Cl)c(NC2=NCCN2)c(Cl)c1 | inactive

Target: Glucagon-like peptide 1 receptor (Homo sapiens) (UniProt P43220)
Assay: qHTS of GLP-1 Receptor Agonists: LOPAC Validation (AID 624148);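 note: luminescence from a luciferase reporter switched on by cAMP; higher luminescence signal means agonism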
Conditions: GLP-1R agonist cell assay; series mostly up to 46.1 µM
Outline: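 Agonism scored as increased luciferase luminescence driven by cAMP in HEK293 clones carrying GLP-1R. Cells settled 12 hours, received compound for 4-6 hr at 37 deg C, 5% CO2, and were read after 12 min detection reagent at RT.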

Glucagon-like peptide 1 receptor (Homo sapiens), sequence (P43220 whole entry, looked up): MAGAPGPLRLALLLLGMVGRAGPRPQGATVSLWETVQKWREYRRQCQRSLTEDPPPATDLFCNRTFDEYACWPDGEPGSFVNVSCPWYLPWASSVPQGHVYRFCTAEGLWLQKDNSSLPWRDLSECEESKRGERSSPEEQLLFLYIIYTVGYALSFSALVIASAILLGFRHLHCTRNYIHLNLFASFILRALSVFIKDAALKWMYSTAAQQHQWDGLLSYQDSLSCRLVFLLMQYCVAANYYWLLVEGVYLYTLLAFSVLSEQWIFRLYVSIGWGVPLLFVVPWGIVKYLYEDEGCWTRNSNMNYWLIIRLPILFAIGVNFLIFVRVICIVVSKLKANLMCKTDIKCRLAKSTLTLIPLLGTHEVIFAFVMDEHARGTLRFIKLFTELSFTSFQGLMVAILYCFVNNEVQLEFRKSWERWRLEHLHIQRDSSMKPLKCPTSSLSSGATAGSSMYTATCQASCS

Compound | outcome
C1CCc2nnnn2CC1 | inactive
COc1cc(NS(C)(=O)=O)ccc1Nc1c2ccccc2nc2ccccc12 | inactive
O=C1CCC(c2ccc(-n3ccnc3)cc2)=NN1 | inactive
CNCCC=C1c2ccccc2CCc2ccccc21 | inactive
CC1(C)CCC(NC(=O)[C@@H](N)CCC(=O)O)CC1 | inactive
N[C@H](CO)C(=O)O | inactive
Nc1cc(Cl)c(NC2=NCCN2)c(Cl)c1 | inactive

Tested on: not listed separately
Assay: qHTS of Nrf2 Activators: LOPAC Validation (AID 624149)
Conditions: Nrf2/ARE reporter cell assay; series mostly up to 46.1 µM
Outline: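 Following overnight seeding in 5% FBS OPTI-MEM, AREc32_Fluc cells receive compounds for a 24 hr incubation at 37 deg C with 5% CO2. Steady-Glo is added, and after 30 min at RT luminescence is recorded.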

Compound | Potency
C1CCc2nnnn2CC1 | inactive
COc1cc(NS(C)(=O)=O)ccc1Nc1c2ccccc2nc2ccccc12 | inactive
O=C1CCC(c2ccc(-n3ccnc3)cc2)=NN1 | inactive
CNCCC=C1c2ccccc2CCc2ccccc21 | inactive
CC1(C)CCC(NC(=O)[C@@H](N)CCC(=O)O)CC1 | inactive
N[C@H](CO)C(=O)O | inactive
Nc1cc(Cl)c(NC2=NCCN2)c(Cl)c1 | inactive

Tested on: not listed separately
Assay: HTS Assay for Allosteric Antagonists of the Human D2 Dopamine Receptor: Hit Validation in HTRF (AID 624455);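 note: stable D1 dopamine receptor cell line scored for blocking the D1 response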
Conditions: Cells stably expressing D1 dopamine receptor, inhibition mode; series mostly up to 46.1 µM
Outline: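 Validation of hits used D1 receptor stably expressed in cells with HTRF detection of response inhibition; origin screen measured calcium flux following EC80 dopamine in a force-coupled, inducible Hek293 Trex D2 cell line.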

Compound | outcome
COc1cc(NS(C)(=O)=O)ccc1Nc1c2ccccc2nc2ccccc12 | inactive
O=C1CCC(c2ccc(-n3ccnc3)cc2)=NN1 | inactive
CNCCC=C1c2ccccc2CCc2ccccc21 | inactive
CC1(C)CCC(NC(=O)[C@@H](N)CCC(=O)O)CC1 | inactive
N[C@H](CO)C(=O)O | inactive
Nc1cc(Cl)c(NC2=NCCN2)c(Cl)c1 | inactive

From PubChem BioAssay (NCATS)
